High-throughput results (PubChem)
Compounds with a hit are over-represented: about 2.4% of the library has one in this group of screens.
POLH inh – qHTS for Inhibitors of Polymerase Eta | DNA polymerase eta (Homo sapiens), Q9Y253 | recombinant Pol eta, fluorescent DNA replication assay | Potency, µM (doses to about 114 µM), inactives show top-dose activity change, negative = inhibition, most hits filed as inhibitors | 390,000 tested, 1.2% active; note: % is set by controls: 0 for no effect and ±100 for the full control effect
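Fluorescent replication assay: 50 nM final substrate added after a 15 min room-temperature compound preincubation with 10 nM enzyme. Signal taken at 0 min and again at 10 min.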
POLB inh – qHTS Assay for Inhibitors of DNA Polymerase Beta | 340,000 tested, 1.3% active | Potency, µM (highest dose often 114 µM), for inactives: at the top dose activity change, negative = inhibition, usual class: inhibitors | Pol beta primer extension/strand displacement, fluorescence kinetic | AID 485314, 2010; note: % is set by controls: 0 for no effect and ±100 for the full control effect
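Pol beta (10 nM) and compounds were preincubated 15 min at room temperature, then 50 nM substrate (final) started primer extension/strand displacement. Reads were taken at 0 and 10 min; concentration-response data were fitted to a four-parameter Hill equation.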
POLI inh – qHTS for Inhibitors of Polymerase Iota | DNA polymerase iota (Homo sapiens), Q9UNA4 | Pol iota fluorescent replication assay, 10 min | Potency, µM (highest dose often 115 µM), for inactives: top-dose activity, negative = inhibition, hits mostly inhibitors | 390,000 tested, 1% active | AID 588590, 2011
Target sequence (Q9UNA4 whole entry, looked up): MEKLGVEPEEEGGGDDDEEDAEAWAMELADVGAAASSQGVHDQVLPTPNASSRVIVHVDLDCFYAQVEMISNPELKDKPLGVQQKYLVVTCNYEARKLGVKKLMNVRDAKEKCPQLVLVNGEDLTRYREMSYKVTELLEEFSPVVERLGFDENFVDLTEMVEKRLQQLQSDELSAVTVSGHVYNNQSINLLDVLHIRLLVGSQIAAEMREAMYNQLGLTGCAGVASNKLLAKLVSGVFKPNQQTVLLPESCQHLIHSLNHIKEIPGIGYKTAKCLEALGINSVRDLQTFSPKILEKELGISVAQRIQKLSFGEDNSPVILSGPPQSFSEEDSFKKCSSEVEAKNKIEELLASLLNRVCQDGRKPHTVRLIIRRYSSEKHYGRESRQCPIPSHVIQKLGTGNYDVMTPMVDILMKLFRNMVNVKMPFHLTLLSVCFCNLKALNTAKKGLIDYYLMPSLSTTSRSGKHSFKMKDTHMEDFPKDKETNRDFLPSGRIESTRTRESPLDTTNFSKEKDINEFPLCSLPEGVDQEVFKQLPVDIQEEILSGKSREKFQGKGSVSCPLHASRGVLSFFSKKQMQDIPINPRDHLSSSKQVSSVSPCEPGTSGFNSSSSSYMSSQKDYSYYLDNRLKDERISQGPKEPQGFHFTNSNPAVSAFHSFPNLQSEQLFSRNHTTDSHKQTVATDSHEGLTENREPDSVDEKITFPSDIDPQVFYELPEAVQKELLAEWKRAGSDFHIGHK
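Fluorescent replication assay read twice, at 0 min and 10 min after adding 50 nM (final) substrate. Enzyme (10 nM) and compounds were first incubated 15 min at room temperature; enzyme-free buffer wells were negative controls.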
POLK inh – qHTS for Inhibitors of Polymerase Kappa; purified Pol kappa, fluorescent DNA synthesis assay, 10 min; Potency, µM (top dose mostly 107 µM), for the others: at the top dose activity, negative = inhibition, actives largely listed as inhibitors; 400,000 tested, 0.53% active; AID 588579, 2011; note: % is set by controls: 0 for no effect and ±100 for the full control effect
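10 nM Pol kappa preincubated 15 min at room temperature with compounds, then reaction started with substrate at 50 nM final. Fluorescence read kinetically at 0 and 10 min; buffer-only wells served as negative control.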
FEN1 inh – qHTS Assay for the Inhibitors of Human Flap endonuclease 1 (FEN1) | P39748 | Recombinant FEN1 flap cleavage, fluorescence, 15 min | Potency, µM (highest dose often 114 µM), for the others: at the top dose activity change, negative = inhibition, actives largely listed as inhibitors | 390,000 tested, 0.35% active | AID 588795, 2011; note: % is set by controls: 0 for no effect and ±100 for the full control effect; nearly all actives have a fitted effect of over 65% in size
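Nuclease activity of 10 nM FEN1 was measured after 15 min of room-temperature exposure to titrated compounds, by adding 50 nM flap substrate and reading plates at 0 and 15 min.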
WRN inhibitor – qHTS for Inhibitors of WRN Helicase | Bifunctional 3'-5' exonuclease/ATP-dependent helicase WRN (Homo sapiens), Q14191 | WRN helicase unwinding, fluorescent forked duplex, kinetic | Potency, µM (top dose mostly 114 µM), without a hit: at the top dose activity change, negative = inhibition, actives largely listed as inhibitors | 360,000 tested, 0.46% active; note: % is set by controls: 0 for no effect and ±100 for the full control effect; nearly all actives have a fitted effect of over 55% in size
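WRN at 20 nM final was preincubated with compound for 15 min at room temperature; reaction started with 100 nM forked duplex oligonucleotide carrying fluorophore and quencher plus 2 mM ATP (final). Unwinding followed kinetically by red fluorescence (ex 525/em 598 nm).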
An asterisk follows results filed as active; ? = inconclusive; . = no result given; ! = not active in a repeat; [ ] = remark or other dose. Calls come from the whole dose curve; as a rule, active = well fitted curve in the direction sought with a large enough effect; inconclusive = small, poorly fitted or top-dose-only effect, or another doubt; inactive = no such curve, though single readings can be large; an effect the other way counts as inactive or inconclusive. Potency is the fitted concentration of half-maximal effect.

SMILES | POLH inh | POLB inh | POLI inh | POLK inh | FEN1 inh | WRN inhibitor
CCOC(=O)c1c(NC(=O)c2nc(S(C)(=O)=O)ncc2Cl)sc(C(C)=O)c1C | 79µM* | -2% | 2% | 4% | 10% | .
CCC(=O)Nc1ccc(S(=O)(=O)Nc2ncccn2)cc1 | 8% | 7% | 6% | 2% | 2% | 4%
CCN1C(=O)c2cccc3c(S(=O)(=O)NCc4ccco4)ccc1c23 | -12% | 1% | 32µM* | -15% | 4% | -16%
CCc1cc2c(=O)n(Cc3ccco3)c(SCc3c(C)noc3C)nc2s1 | -19% | 0% | 14µM* | -12% | -2% | -28%
Nc1cc(=O)[nH]c(SCC(=O)Nc2ccc3c(c2)CCC3)n1 | -13% | ? | 68% | -2% | 4% | -5%
Nc1nonc1-c1nc2ccccc2n1CC(=O)N/N=C/c1ccc(-c2ccccc2C(=O)O)o1 | 32µM* | 16µM* | ? | ? | 1% | -27%[57.1 µM]
CCCCCCc1cc2cc(C(=O)NC)c(=N)oc2cc1O | -20% | 2% | 39% | -14% | 1% | -28%
Nc1nc(N)nc(-c2cc(Cl)ccc2Cl)n1 | -2% | . | 79µM* | 14%[60.1 µM] | 1% | 1%[11.6 µM]
Cc1cccc(C)c1Nc1nnc(SC/C(O)=C(\C#N)c2nc3ccccc3[nH]2)s1 | 18µM* | ? | -8% | -16% | -10% | -29%
CCC(=O)c1ccccc1OCC(=O)Nc1c(C)cccc1C | -3% | -5% | 57% | -11% | -4% | -12%
CCC(=O)N1CCc2cc(Br)cc(S(=O)(=O)N3CCCC(C(=O)NCc4ccccc4)C3)c21 (centres undefined) | -7% | 3% | 79µM* | -12% | 79µM* | .
COc1ccc(/C=C2\COc3ccccc3C2=O)cc1OC | ? | 7% | 25µM* | -6% | 4% | -12%[11.6 µM]
Cc1ccc2c(=O)c3ccccc3n(CCCN)c2c1C | . | . | . | 7.9µM*! | . | .
Cc1nc(N2CCN(C(=O)c3ccco3)CC2)c(C#N)c2c1CCCC2 | -11% | 1% | 80% | -13% | -3% | -5%
CCN(CCCNC(=O)CNC(=O)c1nn(-c2ccc(OC)cc2)c(=O)c2ccccc12)c1cccc(C)c1 | -10% | 3% | 32% | 2% | -9% | 2%
CCN(CC)S(=O)(=O)c1cc(-c2nn(C)c(=O)c3ccccc23)ccc1C | ? | 45µM* | ? | -9% | -11% | -25%
Cc1sc2nc(CSC(C)C(=O)Nc3ccccn3)[nH]c(=O)c2c1C (centres undefined) | 71µM* | . | -15% | -16% | 2% | -8%
COc1ccc(CN2CCN(C(=O)CCC(=O)c3ccc(C)s3)CC2)cc1OC | 25µM* | . | 89µM* | -33% | -3% | -22%
CNC(=S)N/N=C/c1c(Cl)cccc1Cl | -3% | 95% | 9% | 8% | 1% | 5%
O=C1/C(=C\c2ccco2)SC(=S)N1c1ccc(O)cc1 | -12% | 20µM* | ? | -24% | -7% | -8%
O=C(c1ccccc1)c1ccc2nc(N3CCN(c4ccccc4)CC3)c3nncn3c2c1 | -16% | -10% | 21% | 0% | -3% | .
CN(Cc1cccnc1)Cc1c(C(=O)N2CCc3ccccc3C2)nc2ccc(Cl)cn12 | -9% | 11% | 22% | 8% | -1% | -4%
CCc1nnc(NS(=O)(=O)c2ccc(NC(=O)/C=C/c3ccc(OC)cc3OC)cc2)s1 | ? | 56µM* | ? | ? | -20% | ?
